Drawing on PubChem BioAssay (EPA / NIEHS), this text covers AC50 and outcome for 25 compounds.

Assay [1] relates to guinea pig Histamine Receptor (H2), gene 100729734. Description: NVS_GPCR_gH2: NovaScreen (NVS) G Protein-Coupled Receptor Assay for guinea pig Histamine Receptor (H2) (AID 2283342). Put shortly: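 Guinea pig striatal membrane preparation with specific radioligand; bound counts measured by filtration and scintillation 1 h post-dosing, DMSO as baseline. Chemicals passing a 25 uM duplicate screen were titrated to a 50 uM maximum.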

Assay [2] deals with Estrogen receptor (Homo sapiens) (UniProt P03372). Briefly: NVS_NR_hER: NovaScreen (NVS) Nuclear Receptor Binding Assay for human Estrogen Receptor (ER) (AID 2283348). Put shortly: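 MCF7-derived receptor extract, radiolabelled ligand, competitive displacement. Read: scintillation counts at 18 h. DMSO = negative control/baseline. Primary 25 uM duplicate; follow-up concentration–response.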

The target is the same in assay [3]. Description: OT_ER_ERaERa_1440: Odyssey Thera (OT) 24-hour HEK293T Protein-Complementation Assay for Estrogen Receptor-alpha/-alpha Homodimer (AID 2283349).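 Note: hits raise fluorescence above DMSO for agonists and antagonists alike.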 Put shortly:
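Cells (HEK293T) carrying the fragment-tagged ERα LBD (aa 310-547) pair are treated with chemical for 24 hours. Nuclear and/or cytoplasmic fluorescence is then quantified on a laser scanning cytometer. Activity is scored as signal gain against DMSO.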

The next assay has as its system NCBI gene 100848466. Briefly: NVS_NR_bPR: NovaScreen (NVS) Nuclear Receptor Binding Assay for bovine Progextron Receptor (PR) (AID 2283343). Put shortly:
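Scintillation counts of bound radioligand were read 18 hours after chemical addition to membranes extracted from bovine uterus. Displacement was scored as loss of signal relative to DMSO controls. Screening began at 25 uM in duplicate.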

The target in assay [4] is Estrogen receptor (Homo sapiens) + Estrogen receptor beta (Homo sapiens) (UniProt P03372+Q92731). Briefly: OT_ER_ERaERb_0480: Odyssey Thera (OT) 8-hour HEK293T Protein-Complementation Assay for Estrogen Receptor-alpha/-beta Heterodimer (AID 2283352). Put shortly: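 Increase in mean fluorescence intensity, measured by laser scanning plate cytometry, reported ER-alpha/ER-beta LBD complementation in HEK293T cells after 8 h chemical exposure. DMSO served as baseline; basal signal is low, punctate and cytoplasmic.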

Assay [5] concerns the target chimpanzee Androgen Receptor (AR), AR (gene 747460) (UniProt O97775). Briefly: NVS_NR_cAR: NovaScreen (NVS) Nuclear Receptor Binding Assay for chimpanzee Androgen Receptor (AR) (AID 2283346).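 Note: a loss of bound radioligand signal versus DMSO counts as binding.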 Put shortly: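 Radioligand binding to chimpanzee AR expressed in Sf9/Sf21 cells, cell-free, measured 72 h after dosing by lysate-based scintillation counting. Loss of signal vs DMSO; initial duplicate screen at 25 uM, actives retested in concentration series.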

Assay [6] deals with Estrogen receptor (Homo sapiens) (UniProt P03372). Briefly: OT_ER_ERaERa_0480: Odyssey Thera (OT) 8-hour HEK293T Protein-Complementation Assay for Estrogen Receptor-alpha/-alpha Homodimer (AID 2283351).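 Note: rise in fluorescence from reassembled reporter fragments on ERα LBD homodimer in nucleus or whole cell.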 Put shortly:
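Cells were treated for 8 hours, then imaged on a laser scanning plate cytometer. Complementation of reporter fragments fused to the human ERα ligand-binding domain (residues 310-547) in HEK293T gave fluorescence, and gain of signal over vehicle was fitted.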

The target of assay [7] is human Constitutive Androstane Receptor (CAR), NR1I3 (gene 9970) (UniProt Q14994). Briefly: NVS_NR_hCAR_Antagonist: NovaScreen (NVS) Nuclear Receptor Binding Assay for human Constitutive Androstane Receptor Antagonism (CAR) (AID 2283344). Put shortly: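 Single 25 uM duplicate primary screen, with concentration-series follow-up on actives. Cell-free binding format run in antagonist mode, TR-FRET signal taken 1 h post-dose; activity is signal loss relative to DMSO.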

The target of assay [8] is bovine Estrogen Receptor (ER), ESR1 (gene 407238) (UniProt P49884). Briefly: NVS_NR_bER: NovaScreen (NVS) Nuclear Receptor Binding Assay for bovine Estrogen Receptor (ER) (AID 2283345).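 Note: actives lower the bound radioligand count which means they displace the ER ligand.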 Put shortly:
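Scintillation counting of displaced radioligand gave the readout; bovine uterine membrane extract supplied the receptor. Measured 18 h post-dose, normalized to DMSO baseline. Single 25 uM duplicate screen preceded concentration-response follow-up.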

The target in assay [9] is Bile acid receptor (Homo sapiens) (UniProt Q96RI1). Briefly: NVS_NR_hFXR_Antagonist: NovaScreen (NVS) Nuclear Receptor Binding Assay for human Farnesoid X Receptor Antagonism (FXR) (AID 2283350). On the procedure: NVS_NR_hFXR_Antagonist is a biochemical, single-readout assay that uses extracted gene-proteins in a cell-free assay. Measurements were taken 1 hour after chemical dosing in a 384-well plate.NVS_NR_hFXR_Antagonist is one of one assay component(s) measured or calculated from the NVS_NR_hFXR_Antagonist assay. It is designed to make measurements of fluorescent resonance energy transfer, a form of binding reporter, as detected with fluorescent resonance energy transfer signals by Time-Resolved Fluorescence Resonance Energy Transfer (TR-FRET) technology.Data from the assay component NVS_NR_hFXR_Antagonist was analyzed into 1 assay endpoint. This assay endpoint, NVS_NR_hFXR_Antagonist, was analyzed in the positive analysis fitting direction relative to DMSO as the negative control and baseline of activity. Using a type of binding reporter, loss-of-signal activity can be used to understand changes in the binding as they relate to the gene NR1H4. Furthermore, this assay endpoint can be referred to as a primary readout, because the performed assay has only produced 1 assay endpoint. To generalize the intended target to other relatable targets, this assay endpoint is annotated to the nuclear receptor intended target family, where the subfamily is non-steroidal. […]

Each structure is given as a SMILES string. Records with an inconclusive call do not appear. Where a structure was tested more than once in an assay, its records may differ in their call. Activity calls are given as the source filed them. Rule for the calls: active = hit-call score of the fitted dose curve at least 0.9, where 1 is the maximum; inconclusive = response in the unintended direction; inactive = score below 0.9.

Chain of bovine Estrogen Receptor (ER), ESR1 (gene 407238) (P49884 whole entry, looked up): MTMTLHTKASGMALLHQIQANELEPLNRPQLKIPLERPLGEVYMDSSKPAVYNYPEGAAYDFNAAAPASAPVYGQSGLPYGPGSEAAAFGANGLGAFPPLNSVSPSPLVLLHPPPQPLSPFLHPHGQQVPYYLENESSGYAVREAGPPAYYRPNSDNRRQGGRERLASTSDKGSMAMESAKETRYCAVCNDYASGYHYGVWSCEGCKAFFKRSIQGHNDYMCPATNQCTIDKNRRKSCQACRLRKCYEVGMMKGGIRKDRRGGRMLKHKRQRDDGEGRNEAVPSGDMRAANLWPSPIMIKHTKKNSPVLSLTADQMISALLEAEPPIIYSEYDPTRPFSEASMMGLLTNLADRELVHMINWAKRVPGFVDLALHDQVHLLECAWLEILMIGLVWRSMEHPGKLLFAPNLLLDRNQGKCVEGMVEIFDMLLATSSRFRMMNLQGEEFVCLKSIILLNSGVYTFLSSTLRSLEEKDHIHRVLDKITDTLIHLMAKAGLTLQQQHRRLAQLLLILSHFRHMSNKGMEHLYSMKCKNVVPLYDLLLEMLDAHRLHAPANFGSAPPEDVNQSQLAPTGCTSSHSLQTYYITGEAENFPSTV
Chain of human Constitutive Androstane Receptor (CAR), NR1I3 (gene 9970) (Q14994 whole entry, looked up): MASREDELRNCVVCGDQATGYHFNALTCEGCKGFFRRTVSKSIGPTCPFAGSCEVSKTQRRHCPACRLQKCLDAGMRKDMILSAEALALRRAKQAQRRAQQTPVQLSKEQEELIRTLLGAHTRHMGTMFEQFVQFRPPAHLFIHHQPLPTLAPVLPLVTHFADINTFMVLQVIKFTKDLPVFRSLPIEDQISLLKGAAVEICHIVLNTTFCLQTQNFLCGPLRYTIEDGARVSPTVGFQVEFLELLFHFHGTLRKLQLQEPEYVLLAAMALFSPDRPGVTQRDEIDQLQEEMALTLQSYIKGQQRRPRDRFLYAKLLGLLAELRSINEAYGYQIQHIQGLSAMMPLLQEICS
Chain of chimpanzee Androgen Receptor (AR), AR (gene 747460) (O97775 whole entry, looked up): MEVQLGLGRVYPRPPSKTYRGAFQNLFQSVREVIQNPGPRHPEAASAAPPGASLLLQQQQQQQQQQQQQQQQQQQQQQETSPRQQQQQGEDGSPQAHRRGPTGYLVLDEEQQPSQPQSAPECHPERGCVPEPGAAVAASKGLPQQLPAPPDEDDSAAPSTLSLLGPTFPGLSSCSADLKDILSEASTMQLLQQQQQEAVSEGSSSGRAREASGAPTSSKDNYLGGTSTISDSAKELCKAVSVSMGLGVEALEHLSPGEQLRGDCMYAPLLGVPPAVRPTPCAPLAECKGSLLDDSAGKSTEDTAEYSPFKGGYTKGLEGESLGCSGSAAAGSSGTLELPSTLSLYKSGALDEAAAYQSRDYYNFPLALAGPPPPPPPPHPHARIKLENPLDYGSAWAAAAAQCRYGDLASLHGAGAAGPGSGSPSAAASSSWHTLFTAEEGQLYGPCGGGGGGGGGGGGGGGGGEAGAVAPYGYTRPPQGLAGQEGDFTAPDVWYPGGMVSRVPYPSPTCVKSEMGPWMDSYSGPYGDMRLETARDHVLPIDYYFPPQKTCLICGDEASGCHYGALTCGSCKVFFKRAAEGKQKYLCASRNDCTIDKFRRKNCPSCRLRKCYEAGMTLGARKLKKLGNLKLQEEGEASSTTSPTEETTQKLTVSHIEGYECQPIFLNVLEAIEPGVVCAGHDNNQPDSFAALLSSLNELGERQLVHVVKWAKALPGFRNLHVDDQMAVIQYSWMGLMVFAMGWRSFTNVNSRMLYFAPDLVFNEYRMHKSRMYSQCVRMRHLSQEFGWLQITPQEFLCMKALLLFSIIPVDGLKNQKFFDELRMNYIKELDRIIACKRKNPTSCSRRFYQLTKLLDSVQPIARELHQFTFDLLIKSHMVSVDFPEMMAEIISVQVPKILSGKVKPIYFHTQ
Chain of Estrogen receptor (Homo sapiens) (P03372 whole entry, looked up, the tested form may be a part): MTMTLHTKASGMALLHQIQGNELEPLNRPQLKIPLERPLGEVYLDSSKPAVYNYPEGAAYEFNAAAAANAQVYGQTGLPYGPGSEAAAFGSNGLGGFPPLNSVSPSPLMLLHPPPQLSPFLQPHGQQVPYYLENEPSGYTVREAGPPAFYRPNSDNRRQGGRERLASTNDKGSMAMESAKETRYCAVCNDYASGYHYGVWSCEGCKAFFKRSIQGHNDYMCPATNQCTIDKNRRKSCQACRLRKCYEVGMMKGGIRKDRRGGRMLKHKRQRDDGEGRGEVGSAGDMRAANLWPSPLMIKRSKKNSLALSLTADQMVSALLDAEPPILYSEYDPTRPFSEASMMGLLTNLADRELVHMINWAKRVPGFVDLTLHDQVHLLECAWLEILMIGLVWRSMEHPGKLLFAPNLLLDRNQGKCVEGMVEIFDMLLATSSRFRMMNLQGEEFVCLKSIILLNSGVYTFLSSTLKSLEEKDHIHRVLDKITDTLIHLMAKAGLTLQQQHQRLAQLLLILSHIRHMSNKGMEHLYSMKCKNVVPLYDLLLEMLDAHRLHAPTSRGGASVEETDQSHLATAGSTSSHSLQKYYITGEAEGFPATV
Chain of Estrogen receptor (Homo sapiens) + Estrogen receptor beta (Homo sapiens) (P03372 whole entry, looked up, the tested form may be a part): as above
Chain of Estrogen receptor (Homo sapiens) + Estrogen receptor beta (Homo sapiens) (Q92731 whole entry, looked up, the tested form may be a part): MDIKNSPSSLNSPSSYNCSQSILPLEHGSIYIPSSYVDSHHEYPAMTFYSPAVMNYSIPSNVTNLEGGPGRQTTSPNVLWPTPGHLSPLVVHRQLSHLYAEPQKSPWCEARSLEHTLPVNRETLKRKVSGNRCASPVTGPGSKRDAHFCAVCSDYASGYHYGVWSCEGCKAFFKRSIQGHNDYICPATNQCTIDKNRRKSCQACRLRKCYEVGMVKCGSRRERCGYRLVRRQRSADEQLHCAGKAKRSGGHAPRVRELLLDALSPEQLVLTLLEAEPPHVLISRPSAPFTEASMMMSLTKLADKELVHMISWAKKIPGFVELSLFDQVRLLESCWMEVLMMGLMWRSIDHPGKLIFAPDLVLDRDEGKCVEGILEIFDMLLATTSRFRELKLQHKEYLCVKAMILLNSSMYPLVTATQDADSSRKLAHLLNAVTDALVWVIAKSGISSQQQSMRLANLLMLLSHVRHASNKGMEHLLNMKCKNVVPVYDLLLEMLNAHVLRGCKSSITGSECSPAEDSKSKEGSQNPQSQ
Chain of Bile acid receptor (Homo sapiens) (Q96RI1 whole entry, looked up): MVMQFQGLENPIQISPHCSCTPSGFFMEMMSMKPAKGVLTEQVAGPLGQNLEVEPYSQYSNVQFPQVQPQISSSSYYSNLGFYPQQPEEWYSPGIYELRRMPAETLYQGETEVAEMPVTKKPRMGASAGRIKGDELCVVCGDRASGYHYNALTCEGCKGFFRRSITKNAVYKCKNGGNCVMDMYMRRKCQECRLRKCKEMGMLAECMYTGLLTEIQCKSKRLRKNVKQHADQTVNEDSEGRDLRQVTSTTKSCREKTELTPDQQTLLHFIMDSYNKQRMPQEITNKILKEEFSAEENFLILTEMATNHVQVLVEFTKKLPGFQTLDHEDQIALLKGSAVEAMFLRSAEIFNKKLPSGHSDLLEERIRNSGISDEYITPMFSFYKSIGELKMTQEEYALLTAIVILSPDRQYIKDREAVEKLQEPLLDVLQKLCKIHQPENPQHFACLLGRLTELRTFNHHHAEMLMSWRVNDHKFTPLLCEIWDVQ

Turning to `COc1cc(C(C)C)c2c(c1)S(=O)(=O)N(COc1cc(=O)n3cccc(OCCN4CCCCC4)c3n1)C2=O`, the AC50 in [1] was 3.13 µM (active). Also, the outcome in assay [2] and in [3] was inactive.
Regarding `OCCNCCO`, in assay [3], the AC50 was 11.9 µM (active).
As for `CC(C)C(=O)Nc1ccc([N+](=O)[O-])c(C(F)(F)F)c1`, the compound was classed as inactive (in the assay on NCBI gene 100848466; in [2]; in assay [3]; in [4]).
For the compound `O=C(O)CO`, in assay [3], the compound was classed as inactive.
Turning to `c1ccc2c(c1)-c1cccc3c1c-2cc1ccccc13`, the outcome in assay [5], in assay [3] and in assay [4] was inactive.
As to `NNC(=O)c1ccncc1`, the compound was called inactive in [2], in assay [3] and in [4].
As to `CCCCCOC(C)=O`, in [3], the compound was called inactive.
Consider `CCc1cccc(CC)c1N`, for which, in assay [2], the concentration at half-maximal activity (AC50) was 10 µM (active). Further, the compound was called inactive in assay [3], in assay [6] and in assay [4].
As to `CCCCC(CC)C(=O)OCCOCCOCCOC(=O)C(CC)CCCC` (configuration not stated), the outcome in assay [7], in assay [8], in assay [2], in [3], in [6] and in assay [4] was inactive.
As to `CCc1ccc(O)c(C(C)(C)C)c1`, the compound was called inactive in [2], in [3], in [6] and in assay [4].
`CC1(C)C(=O)N(Cl)C(=O)N1Cl`: the outcome in [3] was inactive.
As for `OCC(CO)(CO)CO`, the compound was called inactive in assay [8], in assay [3], in assay [6] and in assay [4]. Besides, the AC50 in [2] was 3.49 µM (active).
On to `CCCCCCCCCC`, for which the compound was called inactive in assay [8], in [3] and in [4].
Regarding `Cc1nc(-c2ccccn2)ncc1C(=O)Nn1cc(C)c2cc(F)ccc21`, the compound was called inactive in assay [7], in [3] and in assay [4].
On to `C=CCc1cc(S(=O)(=O)c2ccc(O)c(CC=C)c2)ccc1O`, for which the compound was called inactive (with NCBI gene 100848466; in assay [2]; in assay [3]; in assay [4]). The AC50 is 19.1 µM (active) in [8], 33.1 µM (active) in assay [5], 12.5 µM (active) in assay [2] and 18.2 µM (active) in [9].
With `Cn1cc[nH]c1=S`, the compound was called inactive (in the assay on NCBI gene 100848466; in [3]; in assay [4]).
On to `CCN(CC)C(=S)SSC(=S)N(CC)CC`, for which the outcome in [2], in assay [3] and in assay [4] was inactive.
`CCOC(N)=O`: the outcome in assay [3] was inactive.
Still for that read-out and setting: to `O=S(=O)(O)c1ccc(N=Nc2c(O)ccc3cc(S(=O)(=O)O)ccc23)cc1` belongs “inactive”.
As for `O=c1[nH]cnc2c1ncn2[C@H]1CC[C@@H](CO)O1`, the compound was called inactive in assay [7] and in assay [3].
On to `Cc1ncc([C@@H](CCCCCCc2ccc3c(n2)NCCC3)CC(=O)O)cn1`, for which the AC50 in assay [1] was 25 µM (active). For the same compound, the compound was classed as inactive in [3], in [6] and in [4].
Regarding `COS(C)(=O)=O`, the result in assay [8], in [2], in assay [3] and in assay [6] was inactive.
Take `Cc1cccc(O)c1C`: the compound was classed as inactive in assay [8], in assay [2], in assay [3] and in assay [4].
`O=C(O)c1cccc(C[C@@H]2COc3ccc(OCc4nc5cc(F)ccc5s4)cc3[C@@H]2O)c1`: the compound was called inactive in assay [8], in [3] and in [6]. The half-maximal activity concentration (AC50) in assay [5] is 20.8 µM (active).
On to `c1ccc(C(O[C@@H]2CCCN(CCc3ccc4c(c3)OCO4)C2)c2ccccc2)cc1`, for which the concentration at half-maximal activity (AC50) is 0.337 µM (active) in assay [1], 68.3 µM (active) in assay [3] and 31.5 µM (active) in assay [4]. Further, the compound was classed as inactive in assay [8], in assay [5] and in assay [2].
